These results are taken from the supplement of paper PMC9177965.

SMILES strings stand for the structures. Where “and” joins values, the source holds several entries; their conditions need not be identical. Equal entries are not always repeated.

The subject of this test is HT29 RNF43 G659fs (RNF43 659mut, CRISPR-edited). In words: cell viability activity relative to DMSO (negative = inhibition); higher = more viable cells (less growth inhibition). Conditions: 5 µM; 96 h. On the procedure:
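Broad Repurposing Library primary screen at a single dose of 5 uM. HT29 sg-Ctrl and HT29 RNF43 G659fs CRISPR-edited isogenic cells were seeded at 2500 cells/well in 384-well plates in duplicate and treated for 96 h. Viability was read by CellTiter-Glo and reported as % activity relative to DMSO, with MG132 as the positive control (negative = growth inhibition).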
`CCS(=O)(=O)Nc1ccc2[nH]c(O)c(C(=Nc3ccc(CN4CCCCC4)cc3)c3ccccc3)c2c1`: the cell viability activity was -77.1%. Regarding `Cc1ncc(NC(=O)c2ccc(CN3CCN(C)CC3)c(C(F)(F)F)c2)cc1Nc1nccc(-c2cccnc2)n1`, the cell viability activity is -33.9%. Consider `CCOc1cc2ncc(C#N)c(Nc3ccc(F)c(Cl)c3)c2cc1NC(=O)/C=C/CN(C)C`, for which the cell viability activity is -77.4%. For `CN[C@@H]1C[C@H]2O[C@@](C)([C@@H]1OC)n1c3ccccc3c3c4c(c5c6ccccc6n2c5c31)C(=O)N[C@H]4O` the value was -88.9%. In the case of `CCOC(=O)CCNc1cc(N2CCc3ccccc3CC2)nc(-c2ccccn2)n1`, the cell viability activity was -82.7%. The result for `COc1cc([C@@H]2c3cc4c(cc3[C@@H](O[C@@H]3O[C@@H]5CO[C@@H](C)O[C@H]5[C@H](O)[C@H]3O)[C@H]3COC(=O)[C@H]23)OCO4)cc(OC)c1OP(=O)(O)O` reads -25.3%; that for `COc1c(OCCCN2CCOCC2)ccc2c3n(c(=NC(=O)c4cnc(N)nc4)nc12)CCN3`, -59.6%; that for `O=[N+]([O-])c1ccc2c(c1)S(=O)(=O)C=C2`, -95%. As to `CNC(=O)c1c(F)cccc1Nc1nc(Nc2cc3c(cc2OC)CCN3C(=O)CN(C)C)nc2[nH]ccc12`, the cell viability activity was -31.8%. As to `CC(C)(N)c1cc(C(=O)N[C@@H]2CCc3ccc(Oc4ccnc5c4CCC(=O)N5)cc3C2)cc(C(F)(F)F)c1`, the cell viability activity was -57.8%.

On to `CCc1nc(C(N)=O)c(Nc2ccc(N3CCC(N4CCN(C)CC4)CC3)c(OC)c2)nc1NC1CCOCC1`, for which the cell viability activity was -46.8%. As for `O=c1cc(N2CCOCC2)oc2c(-c3cccc4c3sc3ccccc34)cccc12`, the cell viability activity was -57.6%. For `COc1ccc(N(C)c2nc(C)nc3ccccc23)cc1` the value was -59.2%; for `CCc1c(O)cc(O)c(C(=O)c2ccc(OCCN3CCOCC3)c(OC)c2)c1CC(=O)N(CCOC)CCOC`, -93%; for `COC(=O)Nc1nc2ccc(SC(C)C)cc2[nH]1`, -43.7%. For the molecule `OCCCNc1cc(-c2ccnc(Nc3cccc(Cl)c3)n2)ccn1`, the cell viability activity was -86.6%. For the molecule `COc1ccc2c(O[C@@H]3C[C@H]4C(=O)N[C@]5(C(=O)NS(=O)(=O)C6CC6)C[C@H]5/C=C\CCCCN(C)C(=O)[C@@H]4C3)cc(-c3nc(C(C)C)cs3)nc2c1C`, the cell viability activity is -30%.

As for `Clc1cc(Cl)c(OCC#CI)cc1Cl`, the cell viability activity was -35.5%.

Regarding `O=C(NC[C@H](O)CO)c1ccncc1Nc1ccc(I)cc1F`, the cell viability activity is -83.4%.

On to `CNCCCOc1cc(F)c(-c2c(Cl)nc3ncnn3c2N[C@@H](C)C(F)(F)F)c(F)c1`, for which the cell viability activity was -72.6%.

With `COc1ccc(NC(=O)c2ccc(-c3ccc(-c4noc(C)n4)cc3C)cc2)cc1OCCN(C)C`, the cell viability activity was -93.7%. With `O=C(Nc1cc(C(F)(F)F)cc(C(F)(F)F)c1)c1cc(Cl)ccc1O`, the cell viability activity is -94.4%.

With `CN(c1ccccc1CNc1nc(Nc2ccc3c(c2)CC(=O)N3)ncc1C(F)(F)F)S(C)(=O)=O`, the cell viability activity was -45.3%.

For `C[C@@H](Oc1cc(-n2cnc3ccc(CN4CCN(C)CC4)cc32)sc1C(N)=O)c1ccccc1C(F)(F)F`, the cell viability activity was -89.5%. On to `C=CC(=O)Nc1cccc(Nc2nc(Nc3ccc(OCCOC)cc3)ncc2F)c1`, for which the cell viability activity was -33.3%. As for `CC(C)OC(=O)OCOP(=O)(CO[C@H](C)Cn1cnc2c(N)ncnc21)OCOC(=O)OC(C)C`, the cell viability activity was -26.8%. For `C=C1/C(=C\C=C2/CCC[C@]3(C)[C@@H]([C@H](C)CCCC(C)C)CC[C@@H]23)C[C@@H](O)C[C@@H]1O` the value was -54.3%; for `CN1CCC(NC(=O)c2cc(-c3c(O)cc(O)cc3Oc3ccc([N+](=O)[O-])cc3)on2)CC1`, -26.7%. For the molecule `CCCCC(=O)OCC(=O)[C@]1(O)Cc2c(O)c3c(c(O)c2[C@@H](O[C@H]2C[C@H](NC(=O)C(F)(F)F)[C@H](O)[C@H](C)O2)C1)C(=O)c1c(OC)cccc1C3=O`, the cell viability activity is -48.2%. `COc1ccc(/C=C\c2cc(OC)c(OC)c(OC)c2)cc1O`: the cell viability activity is -64.6%.

Consider `COc1cc([C@@H]2c3cc4c(cc3[C@@H](O[C@@H]3O[C@@H]5CO[C@@H](c6cccs6)O[C@H]5[C@H](O)[C@H]3O)[C@H]3COC(=O)[C@H]23)OCO4)cc(OC)c1O`, for which the cell viability activity was -84.4% and -59.9%. In the case of `CN[C@@H](C)C(=O)N[C@H](C(=O)N1CCC[C@H]1C(=O)N[C@H]1c2ccccc2C[C@H]1OCC#CC#CCO[C@@H]1Cc2ccccc2[C@@H]1NC(=O)[C@@H]1CCCN1C(=O)[C@@H](NC(=O)[C@H](C)NC)C1CCCCC1)C1CCCCC1`, the cell viability activity was -58.1%. The result for `Cc1ccc(/C=C2\CNC/C(=C\c3ccc(C)cc3)C2=O)cc1` reads -93.6%; that for `Nc1ncnc2c1c(-c1cccc(OCc3ccccc3)c1)cn2C1CC(CN2CCCC2)C1` (stereo not given), -48%.

On to `Clc1ccc(CSC(Cn2ccnc2)c2ccc(Cl)cc2Cl)cc1` (stereo not given), for which the cell viability activity is -38.7%. In the case of `CCCS(=O)(=O)Nc1ccc(F)c(C(=O)c2c[nH]c3ncc(-c4ccc(Cl)cc4)cc23)c1F`, the cell viability activity was -35.4%. Consider `CN1CCC(CNc2ccc3ncc(-c4cccc(OC(F)(F)F)c4)n3n2)CC1`, for which the cell viability activity was -53%. The result for `CC1(C)CC(Oc2ccc(-c3ccc(-c4cn[nH]c4)cc3O)nn2)CC(C)(C)N1` reads -77%; that for `CN1C/C=C/CCOc2cccc(c2)-c2ccnc(n2)Nc2cccc(c2)C1`, -92.8%. In the case of `Nc1ccc(-c2ccc3ncc4ccc(=O)n(-c5cccc(C(F)(F)F)c5)c4c3c2)cn1`, the cell viability activity was -63.8%.
